The panel holds about 83,000 compounds, 20% with a hit somewhere; the sample as a whole holds those more often.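 Method: cells in 96-well plates; compound added at one concentration; 48 h incubation; percent growth measured; values under 10 scored active.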 Unmarked numbers belong to inactive results. Calls of active or inactive are those of the source.

These results are taken from PubChem BioAssay (NCI).

What all share (assay): NCI-60 one-dose screen, 48 h (100 = growth as untreated, 0 = no growth, -100 = all killed)
Common to all, as to settings: 10 µM unless noted

The subject of test [1] is SK-MEL-2 melanoma.
The subject of test [2] is EKVX NSCLC.
Test [3] deals with SN12C renal.
In test [4] the test system is UO-31 renal.
Test [5] relates to TK-10 renal.
Test [6] deals with ACHN renal.
Test [7] has as its system CAKI-1 renal.
Test [8] concerns A498 renal.
Test [9] relates to CCRF-CEM leukemia.
Test [10] concerns MOLT-4 leukemia.
In test [11] the test system is OVCAR-8 ovarian.
Test [12] has as its system OVCAR-5 ovarian.
Test [13] has as its system OVCAR-4 ovarian.
In test [14] the test system is SK-OV-3 ovarian.
The subject of test [15] is IGROV1 ovarian.
Test [16] deals with OVCAR-3 ovarian.
Test [17] concerns HS 578T breast.
Test [18] has as its system NCI/ADR-RES ovarian.

As to `NS(=O)(=O)c1ccc(-n2nc(C(=O)N/N=C\c3ccc(F)cc3)cc2-c2ccc(Cl)cc2)cc1`, the growth in [1] was 96.5%; in test [2] it was 75.1%; in test [3], 90.7%; in [4] it was 62.4%; in test [5], 136%; in [6], 90%. The growth in test [7] is 60.6%; in test [8], 68.5%; in [9], 103%; in test [10], 89.2%; in test [11] it was 96.8%; in [12], 103%. Besides, the growth was 97.8% in test [13]; 93.5% in test [14]; 76.1% in test [15]; 99.8% in test [16]; 86% in test [17]; 106% in test [18].
For `O=c1c2cc(F)ccc2sc2c(NCCN3CCCCC3)nc3ccccc3c12`, the growth in test [1] was 98.7%; in test [2] it was 61%; in [3], 48.6%; in test [4] it was 27.1%; in test [5] it was 77.7%; in test [6] it was 42.7%. Besides, the growth in test [7] is 38.6%; in test [8] it was 61.6%; in [9], 44.3%; in [10], 27.5%; in [11], 57.6%; in test [12] it was 69.3%. For the same compound, the growth in test [13] was 50.7%; in test [14], 78.8%; in [15], 27.3%; in test [16], 31.5%; in [17] it was 56%; in test [18] it was 67.1%.
For `Cc1ccc(NS(=O)(=O)c2ccc3c(c2)C(=O)CC(c2ccc(C(=O)C(C)C)cc2)N3)cc1C` (centres undefined), the growth in test [1] was 64.2%; in [2], 22.7%; in test [3] it was 76.4%; in test [4], 51.7%; in test [5], 77.9%; in test [6], 55.1%. Besides, the growth in test [7] was 55.9%; in test [8], 45.2%; in [9] it was 50.3%; in test [10], 54.5%; in test [12] it was 80.1%; in test [13], 62.9%. Also, the growth is 74.4% in test [14]; 66.8% in test [15]; 74.4% in test [16]; 73.2% in test [17]; 56.3% in [18].
`COC(=O)c1ccc(C2Nc3ccc(S(=O)(=O)Nc4ccc(C)c(C)c4)cc3C3OCCC23)cc1` (centres undefined): the growth in test [1] was 93.4%; in [2] it was 57.9%; in test [3] it was 85.3%; in [4], 74.9%; in test [5], 90.4%; in test [6], 89.4%. Further, the growth in [7] is 75%; in test [8], 74.3%; in test [9] it was 74.2%; in test [10], 60.6%; in test [11] it was 92%; in test [12], 95.7%. In addition, the growth in test [13] was 82.8%; in [14] it was 92%; in test [15] it was 84.4%; in test [16], 79.1%; in test [17] it was 100%; in test [18], 88.5%.
On to `O=C(c1ccccc1)c1c(/C=C/c2ccc(Cl)cc2)nc2ccccc2c1/C=C/c1cccs1`, for which the growth in [1] was 103%; in test [2], 88.2%; in test [3], 90.2%; in [4], 82.9%; in [5] it was 99%; in test [6] it was 93.8%. For the same compound, the growth in test [7] was 81.2%; in test [8], 77.1%; in test [9], 96.4%; in [10], 94.2%; in test [11], 98%; in test [12], 98.1%. Moreover, the growth in test [13] was 96.3%; in test [14] it was 97.2%; in [15] it was 94.1%; in test [17], 106%; in test [18], 99.8%.
Turning to `O=C(/C=C/c1cccc(O)c1)c1cccc(-n2cc(-c3ccc4ccccc4c3)[nH]c2=O)c1`, the growth was 84.4% in test [1]; 11.2% in test [2]; 5.36% (active) in test [3]; 35.5% in test [4]; -5.34% (active) in [5]; -40.7% (active) in test [6]. Moreover, the growth in test [7] was -1.58% (active); in test [8], 91.9%; in test [9], 1.72% (active); in [10], -1.37% (active); in test [11], 13.5%; in test [12], -42.6% (active). For the same compound, the growth in [13] is -76.2% (active); in test [14], 19.6%; in test [15], 85.7%; in test [16], -73.2% (active); in [17], -11% (active); in [18] it was -39.3% (active).
Consider `COc1cc(C2CC(=O)Nc3c2c(C)nn3-c2nc3ccccc3[nH]2)c(OC)c2c1OCO2` (centres undefined), for which the growth was 80.7% in [1]; 71.7% in [2]; 82.2% in test [3]; 40.2% in test [4]; 36.4% in [5]; 86.2% in [6]. Also, the growth in test [7] is 40.6%; in [8] it was 38.8%; in test [9], 61.7%; in test [10], 13.5%; in [11], 67.9%; in test [12], 105%. The growth is 76% in test [13]; 81.7% in test [14]; 63.1% in [15]; 68.8% in [16]; 53.1% in test [17]; 63.2% in test [18].
Consider `O=C1/C(=C\c2c[nH]c3ccccc23)c2ccccc2N1c1c(Cl)cccc1Cl`, for which the growth was 15.8% in test [1]; -5.29% (active) in [2]; -29.6% (active) in [3]; 20.7% in [4]; -29.4% (active) in [5]; 3.26% (active) in test [6]. In addition, the growth in test [7] was -38.6% (active); in test [8], 19.2%; in [9], 11.6%; in [10], -13.1% (active); in test [11], 8.34% (active); in [12] it was -35.9% (active). The growth in test [13] was 25%; in test [14] it was 22.7%; in test [15], 23.9%; in test [16], -27.8% (active); in [17], -11.4% (active); in test [18] it was -8.2% (active).
For the compound `CNC(=O)CCN1CCN(CC/C=C2\c3ccccc3Sc3ccc(Cl)cc32)CC1`, the growth in [1] is 28.5%; in [2], 103%; in test [3], 95.5%; in [4], 53.9%; in test [5], 81.4%; in [6] it was 94.3%. The growth in test [7] was 94%; in [8], 74.5%; in test [9], 90.2%; in [10], 50.9%; in [11], 88.5%; in test [12], 96.3%. In addition, the growth in test [13] was 105%; in [14], 122%; in test [16] it was 57.8%; in test [17], 65.4%; in test [18] it was 98.3%.
